# Measurements: ChEMBL document CHEMBL3433997, “St. Jude Leishmania screening dataset” (2016)
# Columns and labels:
# Assay type in all cases: functional
# [1] = target: Solute carrier family 2, facilitated glucose transporter member 1 (Homo sapiens) (UniProt P11166); assay: ST_JUDE_LEISH: Cytotoxicity at 2uM final concentration against transgenic Leishmania Mexicana promastigotes LmGLUT1 that are glucose transport deficient and complemented with the human glucose transporter GLUT1. Activity is measured by DNA content using SYBR green in vitro
# [2] = target: Hexose transporter 1 (Plasmodium falciparum) (UniProt O97467); assay: ST_JUDE_LEISH: Cytotoxicity at 2uM final concentration against transgenic Leishmania Mexicana promastigotes LmPfHT that are glucose transport deficient and complemented with the Plasmodium falciparum hexose transporter. Activity is measured by DNA content using SYBR green in vitro
# [3] = target: Glucose transporter (Leishmania mexicana) (UniProt O61059); assay: ST_JUDE_LEISH: Cytotoxicity at 2uM final concentration against transgenic Leishmania Mexicana promastigotes LmGT2 that are glucose transport deficient and complemented with the L. Mexicana glucose transporter 2. Activity is measured by DNA content using SYBR green in vitro
# Sequence of Solute carrier family 2, facilitated glucose transporter member 1 (Homo sapiens) (P11166 whole entry): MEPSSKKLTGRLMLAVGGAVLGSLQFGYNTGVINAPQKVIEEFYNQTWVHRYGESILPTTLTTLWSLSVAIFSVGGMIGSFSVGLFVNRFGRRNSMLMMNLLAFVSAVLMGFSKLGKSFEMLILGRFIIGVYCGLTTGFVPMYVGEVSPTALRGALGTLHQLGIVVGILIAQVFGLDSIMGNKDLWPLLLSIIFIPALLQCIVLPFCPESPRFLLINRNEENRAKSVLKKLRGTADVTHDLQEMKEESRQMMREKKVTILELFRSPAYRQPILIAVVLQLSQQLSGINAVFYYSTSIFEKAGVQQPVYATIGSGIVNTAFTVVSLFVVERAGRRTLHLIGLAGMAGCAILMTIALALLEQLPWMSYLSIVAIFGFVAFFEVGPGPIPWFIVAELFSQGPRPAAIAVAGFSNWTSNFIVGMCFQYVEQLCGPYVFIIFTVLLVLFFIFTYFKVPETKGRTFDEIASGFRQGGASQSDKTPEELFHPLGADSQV
SMILES,inhibition [1],inhibition [2],inhibition [3]
CCOC(=O)C1=C(C)NC2=C(C(=O)CCC2)C1c1cn(Cc2ccc(Cl)cc2Cl)nc1-c1ccccc1 (centres undefined),2.11%,-1.29%,1.62%
O=C(Nc1ccnc2ccccc12)NC1CCN(CCc2ccccc2)CC1,12.1%,10.9%,7.91%
Cc1ccc(/C=C2/SC(=Nc3ccccc3)NC2=O)c(C)c1,13.2%,12.1%,7.9%
COc1cccc(CNc2noc(-c3c(-c4ccccc4)noc3C)n2)c1OC,3.64%,3.83%,2.76%
Cc1cc(=NN=Cc2cccc(F)c2)c2cc(F)ccc2[nH]1,8.18%,9.63%,4.81%
CCCc1ccc(Nc2nc(C)cc(N(CC)CCCN3CCCCC3)n2)cc1,-3.11%,-2.14%,0.52%
COc1cc(CCNC(=O)Cc2ccc3ccccc3c2)ccc1OCc1ccccc1,1.9%,1.88%,0.92%
CCC1CN2CCc3c([nH]c4ccc(OC)cc34)C2CC1CC1NCCc2cc(OC)c(OC)cc21 (centres undefined),3.04%,3.2%,4.05%
Cc1c(CN2CCCCC2)cccc1OCCCNc1nc(NCCc2ccc(O)cc2)nc(N2CCNCC2)n1,5.55%,2.95%,5.43%
COc1cc(Cc2cnc(N)nc2N)cc(OCCCCCCN2C(=O)c3ccccc3C2=O)c1OC,7.29%,4.53%,5.48%
O=C(/C=C/c1ccc(Cl)c(Cl)c1)NCCCCCN1CCC(NC(=O)Nc2ccc3c(c2)OCO3)CC1,0.33%,2.53%,4.27%
N=C(N)NC(=O)Nc1cc(Cl)c(Cl)c(Cl)c1,2.56%,4%,2.18%
O=C(c1cccs1)N1N=C(c2cccs2)CC1c1cccc([N+](=O)[O-])c1 (centres undefined),8.21%,5.4%,7.21%
CCN(CCCN1CCCCC1)c1cc(C)nc(Nc2ccc(Cl)cc2)n1,1.87%,2.6%,1.8%
O=C(Nc1cccc(CN2CCCN(Cc3cccc(F)c3)CC2)c1)c1ccc(Cl)c(Cl)c1,4.11%,2.83%,6.5%
CC(C)C(=O)NC(Nc1ccc([N+](=O)[O-])cc1)C(Cl)(Cl)Cl (centres undefined),3.83%,3.53%,1.48%
Nc1cccc(CNCc2cccc(-c3cccc(-c4nc5ccccc5[nH]4)c3)c2)c1,-1.07%,1.34%,-0.53%
N#CC(NC(=O)C=Cc1ccccc1)c1ccccc1 (centres undefined),-1%,-2.81%,-0.2%
